These results are taken from PubChem BioAssay (NCI).

Compounds without any hit were thinned out: in the full panel of roughly 83,000, 20% have a hit.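 Note: values are percent growth. 100 is the growth of untreated cells, values between 100 and 0 indicate rising inhibition; between -100 and 0 indicates cell death.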 A number with no mark means an inactive call. Calls of active or inactive are those of the source. How the source made its calls: active means growth percent below 10; inactive means the rest.

Assay in all cases: NCI-60 one-dose screen, 48 h (100 = growth as untreated, 0 = no growth, -100 = all killed)
Conditions in all cases: 10 µM unless noted

For test [1], the system named is DU-145 prostate.
Test [2] deals with K-562 leukemia.
Test [3] deals with MALME-3M melanoma.
Test [4] relates to MDA-MB-231 breast.
The test system of test [5] is RXF 393 renal.
Test [6] has as its system SF-268 CNS.
Test [7] has as its system SF-295 CNS.
Test [8] has as its system SF-539 CNS.
Test [9] concerns UACC-257 melanoma.
Test [10] has as its system M14 melanoma.
Test [11] concerns HCT-15 colon.
The test system of test [12] is HT29 colon.
The test system of test [13] is SNB-75 CNS.
In test [14] the test system is SNB-19 CNS.
The subject of test [15] is U251 CNS.
The subject of test [16] is PC-3 prostate.
Test [17] has as its system SK-MEL-5 melanoma.
Test [18] relates to UACC-62 melanoma.
Test [19] concerns LOX IMVI melanoma.
Test [20] relates to SK-MEL-28 melanoma.

For `COc1cc2ncnc(Oc3cccc(NC(=O)Nc4cc(C(C)(C)C(F)(F)F)on4)c3)c2cc1OC`, the growth was 31.4% in test [1]; 2.56% (active) in test [2]; 2.64% (active) in test [3]; 10.7% in test [4]; 16.7% in test [5]; 26.9% in test [6]. Besides, the growth in [7] was 38.2%; in [8], 33%; in [9] it was -10.4% (active); in test [10], -2.42% (active); in [11], 22.4%; in test [12], 6.54% (active). Moreover, the growth in test [13] is 38.1%; in test [14], 74.9%; in test [15], 50.8%; in [16], 35.1%; in [17], 0.0888% (active); in test [18], -10.5% (active). Moreover, the growth is 0.911% (active) in test [19] and -3.09% (active) in [20].
For the molecule `C[C@@H](Oc1cc(-n2cnc3ccc(CN4CCN(C)CC4)cc32)sc1C(N)=O)c1ccccc1C(F)(F)F`, the growth in [1] was 2.67% (active); in [2], 6.08% (active); in test [3], 21%; in test [4], 27.2%; in test [5], 16.5%; in test [6] it was 31.6%. For the same molecule, the growth in test [7] is 32.7%; in test [8], -22.1% (active); in [9], -25.5% (active); in [10], 15.7%; in test [11], 6.53% (active); in test [12], 4.62% (active). The growth was -5.55% (active) in [13]; 26.1% in test [14]; 29.1% in [15]; 32.9% in test [16]; 4.6% (active) in [17]; 51.1% in test [18]. The growth in test [19] was 4.53% (active); in test [20], 38%.
With `COc1cc2ncnc3c2cc1OCCCCCN(C)Cc1ccc(Br)cc1N3`, the growth is 31.1% in test [1]; 26.1% in test [2]; 71.8% in test [3]; 63.7% in test [4]; 69.3% in [5]; 65.1% in test [6]. The growth in [7] was 78.7%; in test [8], 88.6%; in test [9] it was 31.5%; in test [10] it was 36.9%; in test [11], 19.5%; in [12], 28.9%. The growth in test [13] is 74.5%; in test [14], 88.4%; in [15] it was 68.6%; in test [16], 39%; in test [17] it was 72.7%; in [18] it was 43.8%. Also, the growth in test [19] is 32.8%; in test [20], 74.8%.
Regarding `CC1(COc2ccc3c(c2)ncn3-c2ccc3cccc(N4CCC(N)CC4)c3n2)COC1`, the growth was 15.9% in [1]; 0.523% (active) in [2]; 20.8% in [3]; 4.69% (active) in test [4]; -58.6% (active) in [5]; 9.66% (active) in [6]. Moreover, the growth was 59.8% in test [7]; -82.3% (active) in [8]; -50.3% (active) in test [9]; 2.82% (active) in test [10]; 10.5% in [11]; 0% (active) in test [12]. The growth was 14.4% in test [13]; 7.04% (active) in [14]; -36.4% (active) in test [15]; 30.2% in test [16]; -13.8% (active) in [17]; 99.3% in test [18]. Besides, the results for the growth in test [19] and in [20] were -57.2% (active) and 15.2%, respectively.
In the case of `Cn1ccnc1C(=O)/C=C/c1ccc(CC(=O)Nc2ccc(S(F)(F)(F)(F)F)cc2)cc1`, the growth was 8.82% (active) in test [1]; 0.513% (active) in [2]; 51.4% in test [3]; -2.8% (active) in [4]; -70.6% (active) in test [5]; 7.07% (active) in [6]. Also, the growth in test [7] is -6.63% (active); in test [8], -84.7% (active); in test [9], 54.6%; in test [10], -27.4% (active); in test [11] it was 1.2% (active); in [12], -36% (active). In addition, the growth in [13] was 3.35% (active); in test [14], -39.9% (active); in test [15] it was -93.3% (active); in [16] it was -32.7% (active); in test [17], 33.2%; in [18], -2.41% (active). For the same molecule, the growth is -78.7% (active) in test [19] and 38.2% in test [20].
For the molecule `C[C@@]1(C(=O)Nc2ccc(F)nc2)CCCN1c1nc(Nc2cc(C3CC3)[nH]n2)c2cccn2n1`, the growth in test [1] was 38.9%; in test [2], 27.3%; in test [3], 55.3%; in [4] it was 20.7%; in test [5], -45.9% (active); in test [6], 15.5%. For the same molecule, the growth in test [7] is -13.2% (active); in test [8], 16.3%; in test [9] it was 22.1%; in test [10], 21.6%; in test [11] it was 26.5%; in test [12], -31.8% (active). In addition, the growth in [13] was -53.2% (active); in [14] it was 55.2%; in test [15], 32.3%; in [16], 30.8%; in test [17], 48.1%; in [18] it was 17.5%. Moreover, the growth in [19] was -35.5% (active); in test [20], 43.6%.
On to `CCc1nc(C(N)=O)c(Nc2ccc(N3CCC(N4CCN(C)CC4)CC3)c(OC)c2)nc1NC1CCOCC1`, for which the growth is 45.1% in [1]; 16.1% in test [2]; 52.4% in test [3]; 20.3% in test [4]; -92.9% (active) in test [5]; 38.3% in [6]. The growth in [7] was 12.8%; in test [8], -78.3% (active); in [9], 40.5%; in [10], 15.2%; in test [11], 25%; in test [12] it was -23.9% (active). For the same molecule, the growth is -45.3% (active) in test [13]; 29.8% in [14]; 32% in [15]; 36.3% in test [16]; 66.4% in test [17]; 25.3% in test [18]. Besides, the figures for the growth in test [19] and in [20] were -84.9% (active) and 24%, respectively.
With `Cc1cc(C)n(CC(=O)Nc2ccc(-c3nc4ccccc4s3)cc2)n1`, the growth in test [1] is 103%; in test [2], 100%; in test [3] it was 108%; in test [4] it was 108%; in test [5], 129%; in test [6], 100%. Besides, the growth is 103% in test [7]; 98.6% in [8]; 107% in [9]; 111% in test [10]; 105% in test [11]; 108% in [12]. In addition, the growth was 101% in test [13]; 99.8% in test [14]; 89.7% in test [15]; 86.8% in test [16]; 96.4% in [17]; 95.3% in [18]. Further, the figures for the growth in test [19] and in test [20] were 97.7% and 109%, respectively.
